# High-throughput results from PubChem BioAssay.
# An excerpt weighted towards active compounds, which were near 2.4% of everything screened.
# D2 ag-1 = activates the human D2 dopamine receptor | activation, % (concentration not given with the values) | AID 624465 | actives 0.084% (n = 360,000) | DiscoveRx PathHunter D2 beta-arrestin, luminescence, 90 min; 100% = 57 uM dopamine signal | P14416; in the data active = activation above about 40%; inconclusive = between about 15% and that limit
# Target sequence (P14416 whole entry, looked up): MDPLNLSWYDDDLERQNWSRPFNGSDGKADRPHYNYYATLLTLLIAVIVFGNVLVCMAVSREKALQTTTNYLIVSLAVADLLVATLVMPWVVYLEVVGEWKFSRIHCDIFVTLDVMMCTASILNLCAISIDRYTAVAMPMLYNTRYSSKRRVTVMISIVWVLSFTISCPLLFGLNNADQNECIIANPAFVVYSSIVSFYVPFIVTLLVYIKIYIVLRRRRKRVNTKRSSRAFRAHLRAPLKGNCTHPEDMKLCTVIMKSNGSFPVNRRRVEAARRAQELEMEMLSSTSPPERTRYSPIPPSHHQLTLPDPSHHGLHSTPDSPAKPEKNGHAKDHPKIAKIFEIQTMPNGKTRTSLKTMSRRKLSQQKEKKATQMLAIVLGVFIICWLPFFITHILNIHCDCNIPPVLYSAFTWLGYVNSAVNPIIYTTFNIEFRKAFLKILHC
#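 Agonist mode: compounds alone added to overnight-plated D2 PathHunter cells for 90 min at 37 C, with 57 uM final dopamine (EC100) defining full response. Beta-arrestin recruitment detected by chemiluminescent reagent, read after 1 h at ambient temperature.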
# D2 PAM-1 = positive allosteric modulators of human D2 dopamine receptor; potentiation, % at 10 µM; AID 485347; P14416; HEK293 T-REx D2, calcium flux, EC20 dopamine potentiation; actives 0.34% (n = 340,000);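 active = potentiation over 3 SD above the plate norm, cut at about 30% in these data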; also: 0% is about no effect
#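 Potentiation of an EC20 dopamine calcium response measured kinetically over 180 s, after a preceding 180 s compound-only read flagging agonists. Cells: inducible Hek293 Trex D2 line, 4000/well, cultured overnight at 30 C before dye loading.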
# D2 antag = D2 dopamine receptor (human) antagonism. P14416. HEK293 TREx D2 cells, calcium flux, dopamine EC80. inhibition, % at 10 µM. actives 2% (n = 340,000). AID 485344; in the data active = inhibition above about 30%; inactive = below that, where a call was filed; also: 0% is about no effect
#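 Antagonism is scored as inhibition of an EC80 dopamine-evoked calcium signal in a force-coupled, tetracycline-inducible HEK293 T-REx D2 line, with compound present 180 s before agonist.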
# D2 ag-2 = agonists of human D2 dopamine receptor; actives 0.53% (n = 340,000); HEK293 T-REx D2 cells, calcium flux agonist mode; AID 485358; activation, % at 2 µM; P14416;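 active = activation over 3 SD above normal in the single-dose calcium agonist read, cut at about 30% in these data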; also: 0% is about no effect
#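 HEK293 Trex D2 cells, tetracycline-induced, o/n 30 C 5% CO2; no-wash Ca dye, RT 30–90 min; 10-cycle baseline, 23 nl cpd added, kinetic Ca read 180 s; agonist hits = positive Ca response.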
# D2 PAM-2 = human D2 receptor positive allosteric modulation. DiscoveRx D2 beta-arrestin cells, luminescence, 90 min; 100% = 57 uM dopamine signal. actives 0.23% (n = 360,000). potentiation, % (concentration not given with the values); in the data active = potentiation above about 50%; inconclusive = mostly about 30% to 49%
#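 PathHunter D2 cells, attached overnight at 37 deg C, received compound in DMSO plus dopamine at EC20 (50 nM final) for 90 min at 37 deg C. Beta-arrestin recruitment was read as luminescence after 1 h with detection reagent at ambient temperature.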
# D3 ag = D3 receptor agonism confirmed, beta-arrestin readout; shares compounds with D2 ag-2; DiscoveRx D3 beta-arrestin cells, luminescence, 90 min; Potency, µM (highest dose often 76.9 µM), for the others: at the top dose activation, hits mostly activators; actives 4% (n = 2,300); AID 720506;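 also: potency is read from the fitted curve at half-maximal effect; 100% = dopamine control response; nearly all actives have a fitted effect of over 70% in size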
# D2 ag-3 = D2 receptor agonism, beta-arrestin counterscreen; shares compounds with D2 ag-2; DiscoveRx PathHunter D2 beta-arrestin, luminescence, 90 min; response scale: percent relative to full dopamine signal; Potency, µM (top dose mostly 76.9 µM), for inactives: at the top dose activation, actives largely listed as activators; actives 5.9% (n = 2,300); AID 720507; also: potency is read from the fitted curve at half-maximal effect; % of control where 0% means no effect; nearly all actives have a fitted effect of over 70% in size
# Starred values were filed as active, the others as inactive; ? = inconclusive; . = no result shown. Unless noted, calls follow the shape of the dose curve; as a rule, active = well fitted activation curve with a large enough effect; inconclusive = small, poorly fitted or top-dose-only effect; inactive = flat fitted curve, though single readings scatter.
SMILES,D2 ag-1,D2 PAM-1,D2 antag,D2 ag-2,D2 PAM-2,D3 ag,D2 ag-3
O=C(Nc1ccccc1)Oc1ccccc1,-2.5,5.2,-4.7,0.5,1.3,.,.
COC(=O)C1=C(c2cc3ccccc3s2)C[C@@H]2CC[C@H]1N2C,3.5,-7.3,58.2*,29.0,-25.8,6.7%,22.1%
Cc1ccc(-n2c(/C=C/c3ccc(Br)s3)nc3ccccc3c2=O)cc1C,.,-2.6,.,0.3,.,.,.
O=C(Nc1ccc(Br)cc1C(=O)c1ccccc1Cl)c1ccccc1F,.,-1.5,.,.,.,.,.
COC(=O)C1=C(c2ccc(-c3ccccc3)c(F)c2)C[C@@H]2CC[C@H]1N2C(=O)NCCO,-2.2,-1.7,4.0,0.5,-12.0,-1.7%,1.7%
COc1cccc(CN2CCN(c3ccc(F)cc3)CC2)c1OC,-0.6,.,.,.,-28.3,.,.
NCC(O)c1cc(O)c(O)cc1F (stereo not drawn),-4.0,-5.2,81.2*,66.8*,-0.3,-0.3%,12.6µM*
N#C/C(N)=C(/N)C#N,-4.7,11.7,4.0,0.1,-12.6,-4.4%,-5.2%
CCCc1ccc(OCC(=O)Nc2ccc(Cl)cc2C(=O)c2ccccc2)cc1,.,0.1,.,-1.4,.,.,.
COc1ccc(CN2CCN(c3ccccc3)CC2)c(C)c1C,9.7,-19.1,65.2*,63.4*,-26.8,6.6%,17.6%
COc1cccc(/C=C/c2nc3ccccc3c(=O)n2-c2ccc(Cl)cc2)c1OC,.,16.7,.,0.9,.,.,.
CCc1ccc(OCC(=O)N2CCN(CCc3ccccn3)CC2)cc1,.,-22.6,.,1.2,.,.,.
C[C@H]1CC[C@@]2(C)[C@@H](CC[C@@H]3[C@@H]2CC[C@]2(C)[C@@H](O)CC[C@@H]32)C1,-0.6,-14.5,69.1*,-1.1,-9.9,4.0%,-2.0%
O=[N+]([O-])c1cccc(O)c1,-3.0,11.1,36.1*,0.0,-4.1,-3.7%,0.1%
CCCNC(=O)N1[C@H]2CC[C@@H]1C(C(=O)OC)=C(c1ccc(-c3ccccc3)c(F)c1)C2,-0.8,-6.0,-9.9,0.6,-17.4,1.0%,?
COc1ccc(CN2CCN(c3ccccc3F)CC2)cc1O,10.8,.,.,.,-31.7,14.9%,21.7%
Cc1cccc(-n2c(/C=C\c3cccc(Br)c3)nc3ccccc3c2=O)c1,.,18.8,.,-0.3,.,.,.
O=S1(=O)N(Cc2ccccc2)CCCN1Cc1ccc(F)cc1Cl,.,-4.3,.,0.4,.,.,.
COc1ccc(Br)cc1C1SCC(=O)Nc2c1c(C)nn2-c1ccccc1C (stereo not drawn),.,-5.5,.,.,.,.,.
COc1cc2c3c(c1OC)-c1cc(O)ccc1CC3NCC2 (stereo not drawn),8.7,-10.2,0.0,20.5,-12.7,-3.7%,15.8%
Cc1[nH]c2c(Cl)cccc2c1CCN,5.2,-32.4,40.6*,23.7,-32.2,2.9%,8.2%
O=C(Nc1ccc2c(c1)OCO2)c1cccn(Cc2cccc([N+](=O)[O-])c2)c1=O,.,-4.2,.,4.6,.,.,.
CCC(C(=O)Nc1ccccc1F)N1C(=O)CN=C(c2ccccc2)c2ccccc21 (stereo not drawn),.,10.1,.,0.5,.,.,.
N#Cc1cccc(NC(=O)CSc2nc3c(cc2C#N)N2CCC3CC2)c1,.,-2.8,.,-0.3,.,.,.
COC(=O)C1=C(c2ccc(OCc3ccccc3)cc2)C[C@@H]2CC[C@H]1N2C(=O)NCc1ccc(N(C)C)cc1,-3.1,16.1,-3.5,1.0,-7.0,-1.4%,4.4%
SMILES,D2 ag-1,D2 PAM-1,D2 antag,D2 ag-2,D2 PAM-2,D3 ag,D2 ag-3
CN1CCCC(C(=O)c2ccccc2)C1 (stereo not drawn),-0.4,-13.7,30.2*,42.5*,-3.1,14.6%,11.1%
CCCCOCCCN1C(C)=CC(=C2C(=O)NC(=S)NC2=O)C=C1C,-4.0,-10.3,18.1,-0.2,-0.9,-11.5%,-5.4%
Cc1[nH]c2ccccc2c1CN1CCCCC1,-2.0,.,.,.,-20.7,.,.
COc1ccccc1N1CCN(Cc2ccc(F)cc2)CC1,5.8,-22.1,75.9*,38.4*,-10.9,-4.3%,-0.6%
CN1CCN(c2ccc([N+](=O)[O-])cc2Cl)CC1,-3.2,-6.8,10.3,1.4,-15.8,.,.
Cc1nn(CC(C)C)c(Cl)c1C(=O)NC1CCCC1,-2.1,.,.,.,-8.1,.,.
CCC(=O)N1CC(=O)Nc2ccc(C)cc2C1c1ccc(F)cc1 (stereo not drawn),.,13.5,.,-0.6,.,.,.
c1ccc(C2CC2)c(OCC2=NCCN2)c1,-3.3,-9.3,47.0*,8.1,-14.8,-1.6%,24.1%
COc1cccc(C2SCC(=O)Nc3c2c(C)nn3-c2ccc(C)c(Cl)c2)c1OC (stereo not drawn),.,0.1,.,.,.,.,.
COc1ccc(C(=O)C(Cc2ccccc2)N(C)C)cc1 (stereo not drawn),-2.5,-3.3,1.5,1.0,-20.9,.,.
O=C(COc1ccccc1Cl)N1CCN(CCc2ccccn2)CC1,.,-3.0,.,-1.9,.,.,.
COC(=O)C1=C(c2ccccc2OCc2ccccc2)C[C@@H]2CC[C@H]1N2C(=O)NCc1ccc(OC)c(OC)c1,-2.2,6.2,7.8,0.5,-0.8,-1.0%,-0.8%
Fc1ccccc1N1CCN(Cc2c(F)cccc2F)CC1,4.4,-17.0,21.4,35.7*,-9.7,-1.7%,17.9%
Cc1ccc(NC(=O)CN2C(=O)CN=C(c3ccccc3)c3ccccc32)cc1Cl,.,-10.9,.,-0.3,.,.,.
C[C@@H]1CN([C@H](C)CO)C(=O)CCCn2nncc2CO[C@H]1CN(C)C(=O)Oc1ccccc1,-3.0,.,.,.,.,.,.
Cc1cc(-n2c(/C=C/c3ccc(Br)s3)nc3ccccc3c2=O)ccc1Br,.,-13.1,.,.,.,.,.
Cc1ccccc1N1CCN(Cc2ccc3c(c2)OCO3)CC1,2.1,-20.9,83.0*,25.6,-30.9,-7.2%,6.1%
CCN(CC)P(=O)(/C=C(\Cl)c1ccccc1)/C=C(\Cl)c1ccccc1,-2.5,10.9,16.8,0.3,-8.5,-14.6%,1.1%
O=P(CN1CCN(c2ccccc2)CC1)(N1CCCCC1)N1CCCCC1,9.3,-1.2,36.5*,28.2,5.3,10.6%,12.9%
Cc1ccc(-n2c(/C=C/c3cc(Br)cs3)nc3ccccc3c2=O)cc1C,.,-10.4,.,1.1,.,.,.
Cc1ccc2scc(N3CCN(C)CC3)c(=O)c2c1,.,7.1,.,1.2,.,.,.
CCOC(=O)C1CCN(Cc2ccc(Cl)nc2)CC1,3.6,-20.3,46.7*,46.8*,-13.1,-3.1%,1.1%
CCC(N)Cc1c[nH]c2ccccc12 (stereo not drawn),1.0,-5.3,-24.4,11.8,-4.3,-4.2%,-2.9%
COc1ccc(OC)c(CCNCc2c(C(=O)O)c(C)n(Cc3ccc(F)cc3Cl)c2C)c1,.,-3.1,.,0.2,.,.,.
Cc1ccccc1-n1c(/C=C/c2ccccc2F)nc2ccccc2c1=O,.,1.1,.,-1.0,.,.,.
